Measurements as given in PubChem BioAssay (EPA / NIEHS).
“And” between values parts separate entries of the source, which are not always exact repeats. Equal entries are not always repeated. Inconclusive results are not listed. The source holds several records for some structures; these can differ, active in one and inactive in another. The source made the active and inactive calls. How the source made its calls, unless noted: active means hit-call score of the fitted dose curve at least 0.9, where 1 is the maximum; inconclusive means response in the unintended direction; inactive means score below 0.9.

What was measured:
[1] = molecular target: Bile acid receptor (Homo sapiens) (UniProt Q96RI1); experiment: OT_FXR_FXRSRC1_0480: Odyssey Thera (OT) 8-hour HEK293T Protein-Complementation Assay for Farnesoid X receptor/SRC-1 Co-activator (AID 2283383)
Bile acid receptor (Homo sapiens), sequence (Q96RI1 whole entry, looked up, the tested form may be a part): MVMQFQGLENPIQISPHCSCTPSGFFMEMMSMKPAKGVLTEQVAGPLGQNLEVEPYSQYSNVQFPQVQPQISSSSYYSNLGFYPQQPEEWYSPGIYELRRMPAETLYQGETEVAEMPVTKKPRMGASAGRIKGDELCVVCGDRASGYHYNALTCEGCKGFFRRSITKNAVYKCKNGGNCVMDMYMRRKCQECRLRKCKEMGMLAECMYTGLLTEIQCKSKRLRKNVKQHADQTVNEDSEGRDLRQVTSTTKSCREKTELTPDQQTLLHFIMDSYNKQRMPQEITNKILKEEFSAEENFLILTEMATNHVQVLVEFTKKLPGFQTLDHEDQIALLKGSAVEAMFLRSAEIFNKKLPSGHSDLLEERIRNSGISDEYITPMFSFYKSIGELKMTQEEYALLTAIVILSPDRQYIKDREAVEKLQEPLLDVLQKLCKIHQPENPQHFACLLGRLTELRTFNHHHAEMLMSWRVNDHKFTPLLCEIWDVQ
Procedure, shortened: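 Human kidney HEK293T cells carried FXR/SRC-1 fragment-complementation constructs. Compounds were added and incubated 8 h. Reporter reassembly upon receptor–co-activator interaction was then quantified by fluorescence, with curves fitted in the positive direction relative to DMSO.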

[2] = molecular target: Bile acid receptor (Homo sapiens) (UniProt Q96RI1); experiment: OT_FXR_FXRSRC1_1440: Odyssey Thera (OT) 24-hour HEK293T Protein-Complementation Assay for Farnesoid X receptor/SRC-1 Co-activator (AID 2283384)
Procedure, shortened: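 Compounds are applied to human kidney HEK293T cells expressing bait and prey fused to reporter protein fragments; after 24 h, reconstituted reporter fluorescence is measured. Activity is fitted as signal gain over DMSO.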

[3] = molecular target: Retinoic acid receptor RXR-alpha (Homo sapiens) (UniProt P19793); experiment: OT_NURR1_NURR1RXRa_0480: Odyssey Thera (OT) 8-hour HEK293T Protein Complementation Assay for Nurr1/retinoid X receptor (RXR) (AID 2283385)
Retinoic acid receptor RXR-alpha (Homo sapiens), sequence (P19793 whole entry, looked up, the tested form may be a part): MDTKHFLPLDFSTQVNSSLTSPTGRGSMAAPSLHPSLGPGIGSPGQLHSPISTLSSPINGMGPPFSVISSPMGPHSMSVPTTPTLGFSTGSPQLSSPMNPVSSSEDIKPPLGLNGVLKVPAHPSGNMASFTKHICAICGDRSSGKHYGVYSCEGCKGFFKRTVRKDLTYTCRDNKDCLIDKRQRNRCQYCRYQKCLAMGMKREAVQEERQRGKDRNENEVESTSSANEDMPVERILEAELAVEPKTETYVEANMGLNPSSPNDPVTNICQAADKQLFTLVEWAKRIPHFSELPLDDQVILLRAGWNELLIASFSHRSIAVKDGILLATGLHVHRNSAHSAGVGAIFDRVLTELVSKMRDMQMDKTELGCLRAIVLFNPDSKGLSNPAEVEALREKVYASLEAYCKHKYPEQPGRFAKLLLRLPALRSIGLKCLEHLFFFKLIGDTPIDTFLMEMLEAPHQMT
Procedure, shortened: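 8 h compound exposure, HEK293T; Nurr1/RXRα fragment complementation; fluorescence intensity; positive fitting direction vs DMSO baseline.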

[4] = molecular target: Retinoic acid receptor RXR-alpha (Homo sapiens) (UniProt P19793); experiment: OT_NURR1_NURR1RXRa_1440: Odyssey Thera (OT) 24-hour HEK293T Protein Complementation Assay for Nurr1/retinoid X receptor (RXR) (AID 2283386)
Procedure, shortened: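 Interaction of Nurr1 with RXRα brings fused reporter fragments together in human HEK293T cells, restoring a functional reporter. Fluorescence intensity is measured 24 h after chemical treatment, and values are analysed in the positive direction against DMSO.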

[5] = molecular target: Peroxisome proliferator-activated receptor gamma (Homo sapiens) (UniProt P37231); experiment: OT_PPARg_PPARgSRC1_1440: Odyssey Thera (OT) 24-hour Protein-Complementation Assay for Peroxisome Proliferator-activated Receptor Gamma/ SRC-1 Co-activator (AID 2283388)
Peroxisome proliferator-activated receptor gamma (Homo sapiens), sequence (P37231 whole entry, looked up, the tested form may be a part): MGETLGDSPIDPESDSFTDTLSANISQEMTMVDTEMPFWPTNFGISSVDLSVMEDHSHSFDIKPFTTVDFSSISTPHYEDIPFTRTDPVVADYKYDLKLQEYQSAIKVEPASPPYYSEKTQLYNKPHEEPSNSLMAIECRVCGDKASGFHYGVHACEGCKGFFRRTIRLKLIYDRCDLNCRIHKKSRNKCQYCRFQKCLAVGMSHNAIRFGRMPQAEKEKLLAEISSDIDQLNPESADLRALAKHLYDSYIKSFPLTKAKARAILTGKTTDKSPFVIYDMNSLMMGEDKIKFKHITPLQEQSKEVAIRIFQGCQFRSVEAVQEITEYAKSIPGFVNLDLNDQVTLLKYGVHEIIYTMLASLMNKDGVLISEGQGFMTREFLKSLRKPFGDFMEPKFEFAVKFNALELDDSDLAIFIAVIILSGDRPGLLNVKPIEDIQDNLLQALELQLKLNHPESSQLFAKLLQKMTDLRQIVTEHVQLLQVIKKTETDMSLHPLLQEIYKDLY
Procedure, shortened: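 HEK293T cells transiently transfected with PPARg and SRC-1 fused via (Gly4Ser)2 linker to split Venus YFP fragments (IFP1/IFP2) were dosed 24 h; fixed, Draq5-stained, imaged at 488/635 nm; nuclear/cytoplasmic fluorescence ratio scored versus DMSO baseline, gain-of-signal.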

[6] = CEETOX_H295R_11DCORT: CeeTox H295R High-throughput Steroidogenesis Assay for 11-Deoxycortisol (11DCORT) (AID 2283432; active means hit-call score of the fitted dose curve at least 0.9, where 1 is the maximum; inactive means score below 0.9;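 on AC50: 11-deoxycortisol secreted into the medium measured by LC-MS/MS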); conditions: actives raise or lower the signal
Procedure, shortened: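 Human adrenal H295R cells were prestimulated with 10 uM forskolin for 48 h, then exposed to test chemical (0.1% DMSO final) for 48 h. Medium 11-deoxycortisol was quantified by MTBE extraction and HPLC-MS/MS; bidirectional fitting relative to DMSO.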

[7] = CEETOX_H295R_OHPREG: CeeTox H295R High-throughput Steroidogenesis Assay for OH-Pregnenolone (OHPREG) (AID 2283434; active means hit-call score of the fitted dose curve at least 0.9, where 1 is the maximum; inactive means score below 0.9); conditions: actives raise or lower the signal
Procedure, shortened: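 H295R cells pre-stimulated 48 h with 10 uM forskolin, then exposed 48 h to chemical in 0.1% DMSO. 17alpha-hydroxypregnenolone in medium quantified by MTBE extraction and HPLC-MS/MS; bidirectional fit versus DMSO, viability checked by MTT.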

[8] = CEETOX_H295R_OHPROG: CeeTox H295R High-throughput Steroidogenesis Assay for OH-Progesterone (OHPROG) (AID 2283435; active means hit-call score of the fitted dose curve at least 0.9, where 1 is the maximum; inactive means score below 0.9;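 on AC50: 17alpha-hydroxyprogesterone secreted into medium measured by HPLC-MS/MS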); conditions: actives raise or lower the signal
Procedure, shortened: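 H295R, 10 uM forskolin prestim 48 h; cmpd in 0.1% DMSO 48 h; medium MTBE-extracted, HPLC-MS/MS for OH-progesterone; 7-pt std curve; bidirectional fit vs DMSO; MTT viability, chemicals diluted until viability >/=70%.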

[9] = CEETOX_H295R_ANDR: CeeTox H295R High-throughput Steroidogenesis Assay for Androstenedione (ANDR) (AID 2283436; active means hit-call score of the fitted dose curve at least 0.9, where 1 is the maximum; inactive means score below 0.9); conditions: actives raise or lower the signal
Procedure, shortened: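 H295R cells, following OECD 456 with minor changes, exposed to chemicals for 48 h. Androstenedione in the medium was quantified by HPLC-MS/MS after MTBE extraction. Fitting was bidirectional versus DMSO; chemicals were diluted until MTT viability was ≥70%.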

[10] = CEETOX_H295R_CORTIC: CeeTox H295R High-throughput Steroidogenesis Assay for Corticosterone (CORTIC) (AID 2283437; active means hit-call score of the fitted dose curve at least 0.9, where 1 is the maximum; inactive means score below 0.9;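 further: corticosterone secreted into medium quantified by mass spectrometry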); conditions: actives raise or lower the signal
Procedure, shortened: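 H295R adrenal cells prestimulated 48 hours with 10 uM forskolin, then exposed 48 hours to chemical in 0.1% DMSO. Corticosterone in medium measured by HPLC-MS/MS after MTBE extraction; MTT viability in the same wells; bidirectional fit versus DMSO.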

[11] = CEETOX_H295R_CORTISOL: CeeTox H295R High-throughput Steroidogenesis Assay for Cortisol (AID 2283438; active means hit-call score of the fitted dose curve at least 0.9, where 1 is the maximum; inactive means score below 0.9;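 further: cortisol secreted into medium quantified by LC-MS/MS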); conditions: actives raise or lower the signal
Procedure, shortened: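 Forskolin 10 uM 48 h prestim → test cmpd in DMSO (0.1% final) 48 h → medium MTBE-extracted → LC-MS/MS cortisol vs 7-pt std curve. Gain/loss of signal fitted vs DMSO. MTT viability in same wells.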

[12] = CEETOX_H295R_DOC: CeeTox H295R High-throughput Steroidogenesis Assay for DOC (AID 2283439; active means hit-call score of the fitted dose curve at least 0.9, where 1 is the maximum; inactive means score below 0.9); conditions: actives raise or lower the signal
Procedure, shortened: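 Readout: 11-deoxycorticosterone in culture medium by reverse-phase C18 HPLC with ESI+ tandem MS after MTBE extraction. Cells: H295R, forskolin-primed (10 uM, 48 h), chemical-treated 48 h; DMSO 0.1% final. Activity fitted bidirectionally versus DMSO.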

[13] = CEETOX_H295R_PROG: CeeTox H295R High-throughput Steroidogenesis Assay for Progesterone (PROG) (AID 2283442; active means hit-call score of the fitted dose curve at least 0.9, where 1 is the maximum; inactive means score below 0.9;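 on AC50: human H295R adrenal cells primed with 10 µM forskolin before dosing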); conditions: actives raise or lower the signal
Procedure, shortened: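 H295R human adrenal cells were prestimulated with 10 uM forskolin for 48 h, then exposed to test chemical (0.1% DMSO final) for 48 h. Medium progesterone was MTBE-extracted and quantified by HPLC-MS/MS, with bidirectional fitting against DMSO.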

[14] = read-out: Tumor necrosis factor receptor superfamily member 6 (Homo sapiens) (UniProt P25445); experiment: LTEA_HepaRG_FAS: Life Technologies and Expression Analysis (LTEA) Assay for Fas cell surface death receptor (FAS) using HepaRG (AID 2283447; active means hit-call score of the fitted dose curve at least 0.9, where 1 is the maximum; inactive means score below 0.9); conditions: mRNA level, 48 h; actives raise or lower the signal
Procedure, shortened: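 Differentiated HepaRG cells in serum-free induction medium were exposed 48 h to 8 half-log concentrations up to 100 uM in 0.5% DMSO, in duplicate. FAS mRNA was measured by qRT-PCR normalised to ACTB, GAPDH and POLR2A; bidirectional fit versus DMSO.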

[15] = read-out: Fatty acid synthase (Homo sapiens) (UniProt P49327); experiment: LTEA_HepaRG_FASN: Life Technologies and Expression Analysis (LTEA) Assay for Fatty Acid Synthase (FASN) using HepaRG (AID 2283448; active means hit-call score of the fitted dose curve at least 0.9, where 1 is the maximum; inactive means score below 0.9;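 on AC50: differentiated human HepaRG liver cells in serum-free induction medium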); conditions: mRNA level, 48 h; actives raise or lower the signal
Procedure, shortened: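 FASN expression changes, up or down relative to 0.5% DMSO, were measured by qRT-PCR in human HepaRG cells after 48 h treatment with chemicals at eight concentrations (half-log steps from 100 uM).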

[16] = molecular target: Peroxisome proliferator-activated receptor gamma (Homo sapiens) (UniProt P37231); experiment: OT_PPARg_PPARgSRC1_0480: Odyssey Thera (OT) 8-hour Protein-Complementation Assay for Peroxisome Proliferator-activated Receptor Gamma / SRC-1 Co-activator (AID 2283387)
Procedure, shortened: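 Protein-fragment complementation of split Venus YFP reports PPARg/SRC-1 interaction in HEK293T (transfected 48 h before treatment), exposed 8 h. Readout: N/C fluorescence ratio at 488 nm from imaging, Draq5 for segmentation, positive fit relative to DMSO.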

Measured: AC50

Fatty acid synthase (Homo sapiens), sequence (P49327 whole entry, looked up): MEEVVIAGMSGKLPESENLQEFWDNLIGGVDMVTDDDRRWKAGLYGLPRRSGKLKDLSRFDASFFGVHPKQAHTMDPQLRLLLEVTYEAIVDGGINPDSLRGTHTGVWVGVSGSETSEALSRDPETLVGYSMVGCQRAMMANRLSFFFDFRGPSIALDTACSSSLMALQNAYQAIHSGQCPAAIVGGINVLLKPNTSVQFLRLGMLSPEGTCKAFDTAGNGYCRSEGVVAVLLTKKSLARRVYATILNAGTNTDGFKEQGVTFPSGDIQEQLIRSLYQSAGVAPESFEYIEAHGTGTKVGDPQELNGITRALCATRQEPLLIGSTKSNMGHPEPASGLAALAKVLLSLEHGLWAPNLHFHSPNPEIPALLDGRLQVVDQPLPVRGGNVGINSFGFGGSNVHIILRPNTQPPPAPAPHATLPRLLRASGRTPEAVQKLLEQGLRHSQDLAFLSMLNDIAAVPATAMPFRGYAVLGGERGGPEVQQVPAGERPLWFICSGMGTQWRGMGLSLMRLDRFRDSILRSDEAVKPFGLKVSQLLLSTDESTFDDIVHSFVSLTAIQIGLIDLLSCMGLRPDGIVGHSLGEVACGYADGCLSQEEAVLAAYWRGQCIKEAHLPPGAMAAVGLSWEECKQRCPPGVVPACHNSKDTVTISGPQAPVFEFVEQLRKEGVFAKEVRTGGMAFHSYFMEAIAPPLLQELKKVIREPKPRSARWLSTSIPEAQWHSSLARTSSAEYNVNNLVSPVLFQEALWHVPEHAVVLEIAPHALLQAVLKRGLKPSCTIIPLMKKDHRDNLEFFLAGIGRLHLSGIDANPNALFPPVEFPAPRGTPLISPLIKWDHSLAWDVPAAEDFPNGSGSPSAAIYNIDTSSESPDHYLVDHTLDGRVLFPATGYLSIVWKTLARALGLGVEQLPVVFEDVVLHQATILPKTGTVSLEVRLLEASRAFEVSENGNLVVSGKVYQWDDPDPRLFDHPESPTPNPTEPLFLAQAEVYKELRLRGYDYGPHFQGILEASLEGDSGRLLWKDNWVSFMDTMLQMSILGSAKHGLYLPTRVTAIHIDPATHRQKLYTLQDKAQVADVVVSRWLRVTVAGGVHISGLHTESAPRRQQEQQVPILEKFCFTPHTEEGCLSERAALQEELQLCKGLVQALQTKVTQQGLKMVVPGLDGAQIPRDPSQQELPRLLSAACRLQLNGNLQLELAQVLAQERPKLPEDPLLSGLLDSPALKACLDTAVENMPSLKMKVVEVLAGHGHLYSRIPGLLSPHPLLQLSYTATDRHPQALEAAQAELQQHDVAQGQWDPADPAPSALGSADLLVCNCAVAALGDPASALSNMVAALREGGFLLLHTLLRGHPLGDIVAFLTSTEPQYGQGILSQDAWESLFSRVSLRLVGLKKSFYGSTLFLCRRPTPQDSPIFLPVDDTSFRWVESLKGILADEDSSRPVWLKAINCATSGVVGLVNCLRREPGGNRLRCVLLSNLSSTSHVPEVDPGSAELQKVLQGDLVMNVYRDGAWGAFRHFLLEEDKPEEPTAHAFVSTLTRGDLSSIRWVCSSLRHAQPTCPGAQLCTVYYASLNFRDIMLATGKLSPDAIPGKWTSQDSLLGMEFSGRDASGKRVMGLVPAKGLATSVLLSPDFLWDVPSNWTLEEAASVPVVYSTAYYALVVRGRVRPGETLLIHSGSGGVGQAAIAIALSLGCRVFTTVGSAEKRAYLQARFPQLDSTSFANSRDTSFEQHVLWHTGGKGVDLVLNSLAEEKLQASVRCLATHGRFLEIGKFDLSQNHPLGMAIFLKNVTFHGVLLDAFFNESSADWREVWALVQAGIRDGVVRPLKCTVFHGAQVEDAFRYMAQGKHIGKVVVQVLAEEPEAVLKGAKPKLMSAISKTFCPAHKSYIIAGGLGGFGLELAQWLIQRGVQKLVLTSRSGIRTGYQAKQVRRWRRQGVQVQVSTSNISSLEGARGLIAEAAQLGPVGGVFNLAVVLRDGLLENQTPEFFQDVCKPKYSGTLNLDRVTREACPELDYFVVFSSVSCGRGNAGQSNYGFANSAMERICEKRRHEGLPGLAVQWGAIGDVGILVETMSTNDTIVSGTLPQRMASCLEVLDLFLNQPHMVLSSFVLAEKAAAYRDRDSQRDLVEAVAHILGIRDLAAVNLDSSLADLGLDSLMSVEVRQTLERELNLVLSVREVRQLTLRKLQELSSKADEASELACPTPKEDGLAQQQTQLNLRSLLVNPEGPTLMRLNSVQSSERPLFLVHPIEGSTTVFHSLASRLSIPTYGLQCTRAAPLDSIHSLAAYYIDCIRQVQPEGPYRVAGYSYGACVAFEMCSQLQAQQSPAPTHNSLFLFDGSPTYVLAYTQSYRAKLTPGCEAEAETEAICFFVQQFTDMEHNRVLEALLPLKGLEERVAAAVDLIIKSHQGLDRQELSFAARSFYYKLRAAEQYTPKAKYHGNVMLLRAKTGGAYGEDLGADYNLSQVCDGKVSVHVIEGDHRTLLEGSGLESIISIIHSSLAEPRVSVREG

Oc1ccc2c(c1)-c1ccccc1C2
inactive: [1] | [2] | [3] | [4] | [5] | [14] | [15]
active: [6] 40 µM | [7] 33.7 µM | [8] 13.5 µM | [9] 42.3 µM | [10] 11.5 µM | [11] 81.5 µM | [12] 30.3 µM | [13] 30.8 µM

Nc1cccc(N)c1
inactive: [1] | [3] | [4] | [16] | [5] | [14] | [15]
active: [2] 78.8 µM

CC(C)=CCC/C(C)=C\CO
inactive: [1] | [2] | [3] | [4] | [5] | [14] | [15]

CC(C)c1cccc(C(C)C)c1N1C(=O)c2ccc(O)cc2C1=O
inactive: [3] | [4] | [16] | [5] | [10] | [14]
active: [1] 20.7 µM | [2] 2.63 µM | [3] 35.4 µM | [7] 32.5 µM | [8] 31.7 µM | [11] 27.1 µM | [12] 16.7 µM | [13] 86.5 µM | [15] 82.1 µM

CC(C)(O)c1coc(S(=O)(=O)NC(=O)Nc2c3c(cc4c2CCC4)CCC3)c1
active: [8] 10.4 µM | [12] 25.2 µM | [13] 19.4 µM
inactive: [1] | [3] | [4] | [5] | [6] | [7] | [10] | [11] | [14] | [15]

CCOc1cccc(-n2cc(C(=O)N3CCN(c4cc(C(=O)O)c5ccccc5c4)CC3)nc2-c2ccc(C)cc2)c1
active: [1] 11.3 µM | [2] 11.3 µM | [15] 80.5 µM
inactive: [5] | [6] | [7] | [8] | [9] | [10] | [11] | [12] | [13] | [14]

CCOCCOCCOCCO
inactive: [2] | [3] | [4] | [16] | [5] | [15]

O=C(OC[C@H]1O[C@@H](OC(=O)c2cc(O)c(O)c(OC(=O)c3cc(O)c(O)c(O)c3)c2)[C@H](OC(=O)c2cc(O)c(O)c(OC(=O)c3cc(O)c(O)c(O)c3)c2)[C@@H](OC(=O)c2cc(O)c(O)c(OC(=O)c3cc(O)c(O)c(O)c3)c2)[C@@H]1OC(=O)c1cc(O)c(O)c(OC(=O)c2cc(O)c(O)c(O)c2)c1)c1cc(O)c(O)c(OC(=O)c2cc(O)c(O)c(O)c2)c1
inactive: [3] | [5]
active: [3] 20.5 µM | [4] 15.2 µM | [14] 7.03 µM | [15] 15.2 µM

CCOC(=O)CC(CC(=O)OCC)(OC(C)=O)C(=O)OCC
inactive: [1] | [2] | [3] | [4] | [16] | [5] | [14] | [15]

Cc1ccc(O)cc1
inactive: [1] | [2] | [3] | [4] | [16] | [5] | [6] | [7] | [8] | [9] | [10] | [11] | [12] | [13] | [14] | [15]

CCCCC(CC)COC(=O)c1ccc(C(=O)OCC(CC)CCCC)cc1 (stereo not drawn)
inactive: [1] | [3] | [4] | [5] | [14] | [15]

CC1(C)C(=O)N(Br)C(=O)N1Br
inactive: [1] | [2] | [3] | [4] | [16] | [5] | [14] | [15]

C1N2CN3CN1CN(C2)C3
inactive: [1] | [2] | [3] | [4] | [5] | [14] | [15]

CNS(=O)(=O)c1cc(C(=O)N2CCC(CCN3C4CCC3CC(n3c(C)nc5ccccc53)C4)(c3cccc(F)c3)CC2)c(Cl)cc1F (stereo not drawn)
active: [1] 12.6 µM | [2] 17.6 µM | [3] 14.3 µM | [4] 28.4 µM and 12.1 µM | [8] 2.65 µM | [9] 3.6 µM
inactive: [3] | [5] | [7] | [13] | [14] | [15]

COCCOCCOCCOC
inactive: [1] | [2] | [3] | [4] | [5] | [14] | [15]

CC(C)=CCC/C(C)=C/CO
inactive: [1] | [3] | [4] | [16] | [5] | [14] | [15]

CCOC(=O)c1ccc(C2CCC(NC[C@H](O)COc3ccc(O)c(NS(C)(=O)=O)c3)CC2)cc1 (stereo partly drawn)
inactive: [16] | [5] | [11] | [14] | [15]
active: [2] 28.8 µM | [4] 10.4 µM | [6] 2.78 µM | [7] 2.95 µM | [8] 5.6 µM | [10] 9.35 µM | [12] 2.84 µM | [13] 2.61 µM

O=C1CCCCCN1
inactive: [1] | [2] | [5] | [14] | [15]

Cc1c(-c2cccnc2)c2ccccc2n1CCCCC(=O)O
active: [13] 7.25 µM
inactive: [1] | [2] | [3] | [5] | [7] | [8] | [14] | [15]

CCNc1ccccc1
inactive: [1] | [2] | [3] | [4] | [5] | [14] | [15]
